Test results taken from PubChem BioAssay (Tox21).
“And” between values parts separate entries of the source, which are not always exact repeats. Equal values may be shown once. Records with an inconclusive call do not appear. Entries that show only a call come without a potency. The source made the active and inactive calls. Unless noted, calls come from the whole dose curve.

Experiments:
[1] = Nuclear factor erythroid 2-related factor 2/antioxidant responsive element (Nrf2/ARE) small molecule agonists: qHTS cell viability counter screen in human keratinocytes (AID 1919968; active = well fitted curve in the direction sought with a large enough effect in the repeat runs; an effect the other way counts as inactive or inconclusive; note: nearly all actives have a fitted effect of over 55% in size)
Method in brief: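 CellTiter-Fluor fluorescence, read 1 h after reagent, gave viability in the same wells as the ARE-luciferase assay. KeratinoSens cells (1,500/well) had 23 h compound exposure at 37 C/5% CO2 following 5 h plating.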

[2] = Nuclear factor erythroid 2-related factor 2/antioxidant responsive element (Nrf2/ARE) small molecule agonists: luciferase reporter gene qHTS assay in human keratinocytes (AID 1919969); note: nearly all actives have a fitted effect of over 35% in size; note: potency is the fitted concentration of half-maximal effect
[3] = target: Gonadotropin-releasing hormone receptor (Homo sapiens) (UniProt P30968); assay: Human gonadotropin-releasing hormone receptor (GnRHR) small molecule agonists, calcium flux assay in GnRHR-HEK293 cells (AID 1920063); note: nearly all actives have a fitted effect of over 35% in size
Method in brief: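 Agonist mode: compounds at 15 concentrations, in triplicate, went onto calcium dye-loaded GnRHR-HEK293 cells. Intracellular calcium was then followed as 480/540 nm fluorescence at 1 s intervals over 3 min.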

[4] = target: KiSS-1 receptor (Homo sapiens) (UniProt Q969F8); assay: Human kisspeptin (KISS1R) small molecule agonists, calcium flux assay in KISS1R-HEK293 cells (AID 1920064; active = well fitted curve in the direction sought with a large enough effect in the repeat runs; an effect the other way counts as inactive or inconclusive)
Method in brief: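 Agonist mode: intracellular calcium rise tracked at 1 s intervals over 3 min (480/540 nm) immediately after compound addition to dye-loaded KISS1R-HEK293 stable cells. Each compound tested at 15 concentrations in triplicate.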

[5] = G protein-coupled receptor (GPCR) small molecule agonists, calcium flux assay: HEK293 wild type cell line counter screen (AID 1920065)
Method in brief: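 Calcium flux counter screen: compound added in agonist mode at 15 concentrations in triplicate to dye-loaded parental HEK293 cells. Fluorescence (480/540) read kinetically for 3 min; ATP served as positive control.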

[6] = p53 small molecule agonists, cell-based qHTS assay with human liver microsomes (AID 1963577); note: potency is the fitted concentration of half-maximal effect;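 for activation: p53 response element beta-lactamase reporter cells with liver microsomes plus NADPH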
Method in brief: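 With metabolic activation: human liver microsomes (0.5 mg/mL final) plus NADPH (0.5 mg/mL final) added alongside compounds to p53RE-bla cells; 16 h 37 C exposure; beta-lactamase read by LiveBLAzer fluorescence.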

[7] = p53 small molecule agonists, cell-based qHTS assay with human liver microsomes: qHTS cell viability counter screen (AID 1963579); note: nearly all actives have a fitted effect of over 45% in size
Method in brief: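 Metabolic activation used human liver microsomes and NADPH, both 0.5 mg/mL final, over 16 hours at 37 C on p53RE-bla cells (4,000/well). Cytotoxicity measured by CellTiter-Glo luminescence, 30 min at room temperature.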

[8] = p53 small molecule agonists, cell-based qHTS assay with rat liver microsomes: qHTS cell viability counter screen (AID 1963580); note: nearly all actives have a fitted effect of over 45% in size
Method in brief: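 Luminescent ATP readout (CellTiter-Glo, 30 min at room temperature) reports viability of p53RE-bla HCT-116 cells after 16 h at 37 C with test compounds under metabolic activation by rat liver microsomes and NADPH at 0.5 mg/mL final each.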

[9] = p53 small molecule agonists, cell-based qHTS assay: qHTS cell viability counter screen (AID 1963581); note: nearly all actives have a fitted effect of over 45% in size
Method in brief: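 Counter screen read by CellTiter-Glo luminescence (ATP content, 30 min at room temperature), run in the same wells as the beta-lactamase reporter read. HCT-116 p53RE-bla cells saw compounds for 16 h at 37 C.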

[10] = p53 small molecule agonists, cell-based qHTS assay (AID 1963582; active = well fitted activation curve with a large enough effect in the signal ratio in the repeat runs, not every such curve was filed as active; the % refers to the signal ratio)
Method in brief: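 Read-out is beta-lactamase FRET fluorescence after 2 h at room temperature with LiveBLAzer B/G substrate. p53 response element-bla cells were treated 16 h at 37 C with compounds in DMSO, added 5 h after seeding.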

[11] = target: 5-hydroxytryptamine receptor 2A (Homo sapiens) (UniProt P28223); assay: 5-hydroxytryptamine receptor 2A (HTR2A) small molecule agonists, cell-based qHTS assay (AID 1963587); note: nearly all actives have a fitted effect of over 30% in size
Method in brief: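 HTR2A-CHO cells, plated 18 h at 37 C/5% CO2, dye-loaded 1 h at 37 C; compounds in DMSO added by pin tool (agonist mode). Intracellular calcium flux read as kinetic fluorescence on FDSS over 2 min at 1 s intervals.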

[12] = target: Muscarinic acetylcholine receptor M1 (Homo sapiens) (UniProt P11229); assay: Cholinergic receptor muscarinic 1 (CHRM1) small molecule antagonists, cell-based qHTS assay (AID 1963588); note: nearly all actives have a fitted effect of over 40% in size; note: potency is the fitted concentration of half-maximal effect
Method in brief: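 Compounds were tested at 15 concentrations in three independent runs. Dye-loaded CHRM1-CHO cells were exposed 5 min at room temperature before stimulation by acetylcholine added at 50nM. Intracellular calcium was read kinetically on FDSS for 3 min.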

[13] = target: Muscarinic acetylcholine receptor M1 (Homo sapiens) (UniProt P11229); assay: Cholinergic receptor muscarinic 1 (CHRM1) small molecule agonists, cell-based qHTS assay (AID 1963589); note: nearly all actives have a fitted effect of over 35% in size
Method in brief: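 Agonist-mode calcium-flux screen: compounds at 15 concentrations, three independent runs, were pin-transferred onto dye-loaded human CHRM1-CHO cells. Fluorescence was then recorded kinetically every second over minutes.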

[14] = cAMP Responsive Elements (CRE) small molecule agonists, cell-based qHTS assay (AID 1963590)
Method in brief: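 Agonist mode: compound added to CRE-bla HEK 293T cells (2,000/well, 18 h after plating) for 3 h at 37 C/5% CO2. Reporter activity detected via FRET beta-lactamase substrate, 2 h room-temperature loading.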

[15] = cAMP Responsive Elements (CRE) small molecule antagonists, cell-based qHTS assay (AID 1963591; active = well fitted inhibition curve with a large enough effect in the signal ratio in the repeat runs, not every such curve was filed as active; the % refers to the signal ratio)
Method in brief: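 Antagonist mode: compounds are added alongside the adenylyl cyclase activator NKH477 (0.25 uM final) to CRE-bla HEK293T cells for 3 h. LiveBLAzer FRET substrate, 2 h at room temperature, reports bla expression.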

[16] = target: Beta-2 adrenergic receptor (Homo sapiens) (UniProt P07550); assay: Adrenergic beta2 receptor (ADRB2) small molecule antagonists, cell-based qHTS assay (AID 1963592); note: series mostly up to about 92 µM; nearly all actives have a fitted effect of over 50% in size
Method in brief: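 Assay format: CHO-ADRB2 cells, 18-20hr seeding at 37C/5% CO2, then compound plus 1nM isoproterenol agonist mix for 0.5hr RT. Homogeneous time-resolved fluorescence cAMP detection after 1hr, expressed as 665/615 nm ratio.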

[17] = target: Beta-2 adrenergic receptor (Homo sapiens) (UniProt P07550); assay: Adrenergic beta2 receptor (ADRB2) small molecule agonists, cell-based qHTS assay (AID 1963593);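 note: CHO cells stably overexpressing human ADRB2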
Method in brief: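 CHO cells stably over-expressing ADRB2 were plated overnight at 37C, then dosed with compounds plus a stimulation mix containing 100uM IBMX and 25uM Ro-20-1724 for 0.5hr at room temperature. cAMP was measured by HTRF competition, 1hr.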

[18] = target: D(2) dopamine receptor (Homo sapiens) (UniProt P14416); assay: Dopamine D2 receptor (DRD2) small molecule agonists, cell-based qHTS assay (AID 1963594); note: nearly all actives have a fitted effect of over 35% in size
Method in brief: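 HEK293 cells stably expressing DRD2 were cultured 24 h at 37 C, then given Ro20-1724 (0.1 mM final) and compounds for 10 min at room temperature. NKH477 (200nM) was then added for 30 min. cAMP was read by HTRF.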

[19] = target: D(2) dopamine receptor (Homo sapiens) (UniProt P14416); assay: Dopamine D2 receptor (DRD2) small molecule antagonists, cell-based qHTS assay (AID 1963595; active = well fitted inhibition curve with a large enough effect in the signal ratio in the repeat runs, with a control signal flat; the % refers to the signal ratio)
Method in brief: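 In this cell-based antagonist screen, compounds act for 10 min at room temperature before a 30 min challenge with 12 nM quinpirole and 200 nM NKH477. cAMP is quantified by HTRF competition in DRD2-HEK293 cells containing 0.1 mM Ro20-1724.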

[20] = target: 5-hydroxytryptamine receptor 2A (Homo sapiens) (UniProt P28223); assay: 5-hydroxytryptamine receptor 2A (HTR2A) small molecule antagonists, cell-based qHTS assay (AID 1963586); note: nearly all actives have a fitted effect of over 45% in size
Method in brief: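 CHO cells stably expressing human HTR2A were plated for 18 h at 37 C, then loaded with calcium dye for 1 h. Compounds were preincubated 5 min at room temperature before DOI (4 nM solution) was added. Kinetic fluorescence was read for 3 min.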

Chain of 5-hydroxytryptamine receptor 2A (Homo sapiens) (P28223 whole entry, looked up): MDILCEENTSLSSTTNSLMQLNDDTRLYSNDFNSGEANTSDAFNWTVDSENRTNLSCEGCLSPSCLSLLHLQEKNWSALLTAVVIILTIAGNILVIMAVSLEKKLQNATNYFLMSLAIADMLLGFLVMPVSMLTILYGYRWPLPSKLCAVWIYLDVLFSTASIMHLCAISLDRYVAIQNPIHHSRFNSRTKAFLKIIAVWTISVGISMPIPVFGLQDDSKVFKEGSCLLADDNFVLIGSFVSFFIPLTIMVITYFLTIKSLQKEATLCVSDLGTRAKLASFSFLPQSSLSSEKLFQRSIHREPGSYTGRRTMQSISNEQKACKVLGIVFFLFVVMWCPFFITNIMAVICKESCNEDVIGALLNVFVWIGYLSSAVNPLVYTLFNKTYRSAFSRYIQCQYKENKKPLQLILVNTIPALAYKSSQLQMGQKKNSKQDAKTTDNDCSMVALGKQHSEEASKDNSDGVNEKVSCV
Chain of Muscarinic acetylcholine receptor M1 (Homo sapiens) (P11229 whole entry, looked up): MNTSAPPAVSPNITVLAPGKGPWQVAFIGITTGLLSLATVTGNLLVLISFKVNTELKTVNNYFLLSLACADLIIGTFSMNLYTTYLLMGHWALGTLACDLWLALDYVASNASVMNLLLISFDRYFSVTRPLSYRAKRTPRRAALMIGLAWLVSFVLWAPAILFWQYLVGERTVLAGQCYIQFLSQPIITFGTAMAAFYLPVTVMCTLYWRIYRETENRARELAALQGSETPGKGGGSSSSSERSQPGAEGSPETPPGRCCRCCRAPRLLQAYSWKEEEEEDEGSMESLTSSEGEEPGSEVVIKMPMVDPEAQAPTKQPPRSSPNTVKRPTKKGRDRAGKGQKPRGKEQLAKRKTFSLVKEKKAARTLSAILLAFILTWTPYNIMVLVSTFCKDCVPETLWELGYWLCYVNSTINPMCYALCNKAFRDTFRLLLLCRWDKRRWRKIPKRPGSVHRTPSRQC
Chain of KiSS-1 receptor (Homo sapiens) (Q969F8 whole entry, looked up): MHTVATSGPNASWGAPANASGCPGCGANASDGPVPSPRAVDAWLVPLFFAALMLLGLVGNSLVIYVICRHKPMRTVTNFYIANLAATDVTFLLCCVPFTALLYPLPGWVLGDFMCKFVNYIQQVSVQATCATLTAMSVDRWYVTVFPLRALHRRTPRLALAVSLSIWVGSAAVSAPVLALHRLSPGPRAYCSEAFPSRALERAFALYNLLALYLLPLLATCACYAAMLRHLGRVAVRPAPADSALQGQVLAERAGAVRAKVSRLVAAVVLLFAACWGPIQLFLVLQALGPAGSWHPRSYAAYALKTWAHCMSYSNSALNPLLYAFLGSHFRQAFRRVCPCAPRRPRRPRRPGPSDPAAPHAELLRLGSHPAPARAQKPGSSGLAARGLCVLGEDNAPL
Chain of Beta-2 adrenergic receptor (Homo sapiens) (P07550 whole entry, looked up): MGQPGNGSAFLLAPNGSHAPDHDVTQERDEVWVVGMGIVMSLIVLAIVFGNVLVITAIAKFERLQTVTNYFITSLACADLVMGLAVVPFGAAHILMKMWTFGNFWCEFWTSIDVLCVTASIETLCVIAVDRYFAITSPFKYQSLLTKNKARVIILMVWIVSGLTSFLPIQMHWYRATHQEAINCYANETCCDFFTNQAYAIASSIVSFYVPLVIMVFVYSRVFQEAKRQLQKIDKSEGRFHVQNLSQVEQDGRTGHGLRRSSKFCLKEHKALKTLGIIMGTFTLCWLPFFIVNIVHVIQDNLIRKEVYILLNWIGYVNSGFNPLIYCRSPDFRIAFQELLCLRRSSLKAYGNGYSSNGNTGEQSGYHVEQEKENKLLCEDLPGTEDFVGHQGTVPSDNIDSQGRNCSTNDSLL
Chain of Gonadotropin-releasing hormone receptor (Homo sapiens) (P30968 whole entry, looked up): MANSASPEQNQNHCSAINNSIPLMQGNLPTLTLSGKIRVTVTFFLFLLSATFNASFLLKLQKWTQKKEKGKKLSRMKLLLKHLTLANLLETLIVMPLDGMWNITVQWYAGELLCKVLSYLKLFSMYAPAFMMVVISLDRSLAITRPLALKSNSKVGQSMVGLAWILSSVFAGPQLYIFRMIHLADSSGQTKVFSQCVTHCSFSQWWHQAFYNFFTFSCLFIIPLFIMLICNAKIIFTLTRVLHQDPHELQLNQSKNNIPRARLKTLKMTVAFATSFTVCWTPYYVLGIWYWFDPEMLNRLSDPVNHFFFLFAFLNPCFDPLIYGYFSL
Chain of D(2) dopamine receptor (Homo sapiens) (P14416 whole entry, looked up): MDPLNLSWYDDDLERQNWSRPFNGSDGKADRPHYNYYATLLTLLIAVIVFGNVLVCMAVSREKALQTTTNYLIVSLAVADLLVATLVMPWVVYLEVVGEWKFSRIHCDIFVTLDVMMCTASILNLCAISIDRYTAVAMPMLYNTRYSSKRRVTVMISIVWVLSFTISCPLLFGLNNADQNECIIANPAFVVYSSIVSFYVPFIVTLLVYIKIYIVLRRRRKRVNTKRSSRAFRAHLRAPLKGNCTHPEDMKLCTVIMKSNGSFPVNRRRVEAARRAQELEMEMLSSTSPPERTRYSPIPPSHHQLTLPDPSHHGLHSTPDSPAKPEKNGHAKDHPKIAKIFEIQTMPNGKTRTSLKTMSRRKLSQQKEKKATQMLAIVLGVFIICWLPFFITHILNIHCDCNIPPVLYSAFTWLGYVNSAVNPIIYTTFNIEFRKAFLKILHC

Row | SMILES | Potency [1] | Potency [2] | Potency [3] | Potency [4] | Potency [5] | Potency [6] | Potency [7] | Potency [8] | Potency [9] | Potency [10] | Potency [11] | Potency [12] | Potency [13] | Potency [14] | Potency [15] | Potency [16] | Potency [17] | Potency [18] | Potency [19] | Potency [20]
1 | CNC(=O)Oc1cccc2c1OC(C)(C)O2 | inactive | inactive | inactive | inactive | inactive | inactive | inactive | inactive | inactive | inactive | inactive | inactive | inactive | inactive | inactive | inactive | inactive | inactive | inactive | 
2 | ClC(Cl)(Cl)C(Cl)(Cl)Cl | inactive | inactive | inactive | inactive | inactive | inactive | inactive | inactive |  | inactive | inactive | inactive | inactive | inactive |  | inactive |  | inactive |  | inactive
3 | c1ccc(OP(Oc2ccccc2)Oc2ccccc2)cc1 | inactive | inactive | inactive | inactive | inactive | inactive | inactive | inactive |  | inactive | inactive | inactive | inactive | inactive | inactive | inactive | inactive | inactive | inactive | inactive
4 | COC(=O)NS(=O)(=O)c1ccc(N)cc1 | inactive | inactive | inactive | inactive | inactive | inactive | inactive | inactive | inactive | inactive | inactive |  | inactive | inactive | inactive | inactive |  | inactive | inactive | inactive
5 | CCN(CC)Cc1nccn1-c1ccc([N+](=O)[O-])cc1C(=O)c1ccccc1Cl | inactive | inactive | inactive | inactive | inactive | inactive | inactive | inactive | inactive | inactive |  | inactive | inactive | inactive | inactive | inactive | inactive | inactive | inactive | inactive
6 | COP(=S)(OC)SCn1nnc2ccccc2c1=O | inactive | 53.4 µM (active) and 68.6 µM (active) | inactive | inactive | inactive | 12.6 µM (active) | inactive | inactive | inactive | inactive | inactive | inactive | inactive | inactive | inactive | inactive | inactive | inactive | inactive | 
7 | CC(O)CN1CCN(CC(=O)[O-])CCN(CC(=O)[O-])CCN(CC(=O)[O-])CC1.[Gd+3] (configuration not stated) | inactive | inactive | inactive | inactive | inactive | inactive | inactive |  | inactive | inactive | inactive | inactive | inactive |  | inactive |  | inactive | inactive | inactive | inactive
8 | CCOP(=S)(OCC)Oc1cc(C)nc(C(C)C)n1 | inactive | inactive | inactive | inactive | inactive | inactive | inactive |  | inactive | inactive | inactive | inactive | inactive | inactive | inactive | inactive | inactive |  | inactive | inactive
9 | CCC(=O)O[C@H]1CC[C@H]2[C@@H]3CCC4=CC(=O)CC[C@]4(C)[C@H]3CC[C@]12C | inactive | inactive | inactive | inactive | inactive | inactive | inactive | inactive | inactive | inactive | inactive | 5.3 µM (active) and 4.6 µM (active) | inactive |  |  | inactive | inactive | inactive |  | 
10 | C=CC=O | inactive | inactive | inactive | inactive | inactive | inactive | inactive | inactive | inactive |  | inactive | inactive | inactive | inactive |  | inactive |  | inactive | inactive | inactive
11 | N#CCc1ccccc1 | inactive | inactive | inactive | inactive | inactive | inactive | inactive | inactive | inactive |  | inactive | inactive | inactive | inactive | inactive | inactive | inactive | inactive | inactive | inactive
12 | c1ccc(CN2CCNCC2)cc1 | inactive | inactive | inactive | inactive | inactive | inactive | inactive | inactive | inactive | inactive |  | inactive | inactive | inactive | inactive | inactive |  | inactive | inactive | inactive
13 | N#CN=C(N)N | inactive | inactive | inactive | inactive | inactive | inactive | inactive |  | inactive |  | inactive | inactive | inactive | inactive | inactive | inactive | inactive | inactive | inactive | inactive
14 | Sc1ccccc1Cl | inactive | inactive | inactive | inactive | inactive | inactive | inactive | inactive | inactive | inactive |  | inactive | inactive | inactive | inactive | inactive | inactive | inactive | inactive | inactive
